# Experimental data as given in the supplement of paper PMC10849652.
# The full data set covers some 8,800 targets. This sample favours those with a hit. About 0.5% of all pairs of compound and target were hits. A number with no mark means an inactive call.
# Legend:
# Experiment in all cases: log2 fold change, soluble protein after heating vs DMSO (PISA); higher = thermal stabilisation; K562 lysate, 10 uM; active = over 0.2 and 3.5 SD of the protein, either way, in both replicates (recomputed)
# vemurafenib = compound: CCCS(=O)(=O)Nc1ccc(F)c(C(=O)c2c[nH]c3ncc(-c4ccc(Cl)cc4)cc23)c1F [vemurafenib]
# Summary of the method: (§1)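 The values are log-two fold changes in thermal stability compared with solvent controls and come from duplicates. They were obtained by TMTpro 16plex LC-MS/MS, with channel sums equalised, on the supernatant after 21,000xg for 90 min. That supernatant came from crude K562 extract at 1 mg/mL protein treated with 10 μM compound for 30 min, heated for 3 min across 48°C-58°C, pooled and brought to 0.5% NP-40 at 4°C.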
# [1] = compound: CCCS(=O)(=O)Nc1ccc(F)c(C(=O)c2c[nH]c3ncc(Cl)cc23)c1F
# Summary of the method: as §1
# barasertib = compound: CCN(CCCOc1ccc2c(Nc3cc(CC(=O)Nc4cccc(F)c4)[nH]n3)ncnc2c1)CCOP(=O)(O)O [barasertib]
# Summary of the method: as §1
# [2] = compound: CC[C@@H]1C(=O)N(C)c2cnc(Nc3ccc(C(=O)NC4CCN(C)CC4)cc3OC)nc2N1C1CCCC1
# Summary of the method: as §1
# volasertib = compound: CC[C@@H]1C(=O)N(C)c2cnc(Nc3ccc(C(=O)N[C@H]4CC[C@H](N5CCN(CC6CC6)CC5)CC4)cc3OC)nc2N1C(C)C [volasertib]
# Summary of the method: as §1
# [3] = compound: CCn1c(C(=O)N(C2CC2)C2CC2)cc2c3c(ncn3C)c(Nc3cc(C)n(C)n3)nc21
# Summary of the method: as §1
# [4] = compound: CCn1cc(-c2ccnc3[nH]c(-c4cccc(CN(C)C)c4)cc23)c(-c2ccc(NC(=O)N(C)C)cc2)n1
# Summary of the method: as §1
# [5] = compound: CN1CCC(CNc2ccc3ncc(-c4cccc(OC(F)(F)F)c4)n3n2)CC1
# Summary of the method: as §1
# saracatinib = compound: CN1CCN(CCOc2cc(OC3CCOCC3)c3c(Nc4c(Cl)ccc5c4OCO5)ncnc3c2)CC1 [saracatinib]
# Summary of the method: as §1
# sotrastaurin = compound: CN1CCN(c2nc(C3=C(c4c[nH]c5ccccc45)C(=O)NC3=O)c3ccccc3n2)CC1 [sotrastaurin]
# Summary of the method: as §1
# UniProt Q9NSD9, sequence (Q9NSD9 whole entry, looked up): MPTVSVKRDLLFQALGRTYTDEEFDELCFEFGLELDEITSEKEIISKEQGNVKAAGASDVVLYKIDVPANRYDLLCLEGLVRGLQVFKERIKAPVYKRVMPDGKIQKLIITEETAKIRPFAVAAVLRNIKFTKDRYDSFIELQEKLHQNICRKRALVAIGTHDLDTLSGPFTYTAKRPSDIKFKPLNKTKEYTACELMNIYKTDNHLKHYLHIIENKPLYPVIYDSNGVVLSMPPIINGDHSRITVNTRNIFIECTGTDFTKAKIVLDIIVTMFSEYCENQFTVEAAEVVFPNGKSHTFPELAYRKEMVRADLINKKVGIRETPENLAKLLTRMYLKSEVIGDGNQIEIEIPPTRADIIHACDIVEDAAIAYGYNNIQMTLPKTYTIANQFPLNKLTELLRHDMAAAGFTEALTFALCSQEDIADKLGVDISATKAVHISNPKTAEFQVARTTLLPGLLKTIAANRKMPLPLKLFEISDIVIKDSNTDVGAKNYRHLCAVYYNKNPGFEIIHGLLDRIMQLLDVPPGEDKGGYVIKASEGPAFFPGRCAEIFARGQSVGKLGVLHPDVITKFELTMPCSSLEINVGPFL
# UniProt Q9NRY5, sequence (Q9NRY5 whole entry, looked up): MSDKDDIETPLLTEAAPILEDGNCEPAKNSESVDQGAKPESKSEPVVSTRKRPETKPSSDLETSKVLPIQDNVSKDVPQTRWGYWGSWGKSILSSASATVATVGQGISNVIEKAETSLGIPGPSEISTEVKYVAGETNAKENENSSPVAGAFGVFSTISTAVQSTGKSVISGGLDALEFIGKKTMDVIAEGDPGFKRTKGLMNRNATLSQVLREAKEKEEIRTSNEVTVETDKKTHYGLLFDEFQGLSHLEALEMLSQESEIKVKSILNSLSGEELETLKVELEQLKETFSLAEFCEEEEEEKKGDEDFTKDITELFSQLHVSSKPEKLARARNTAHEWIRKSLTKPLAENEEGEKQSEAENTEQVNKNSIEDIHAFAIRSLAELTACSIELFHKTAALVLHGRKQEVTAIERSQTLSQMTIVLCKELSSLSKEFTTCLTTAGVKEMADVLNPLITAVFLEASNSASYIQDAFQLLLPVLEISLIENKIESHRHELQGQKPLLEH
# UniProt Q9NRW4, sequence (Q9NRW4 whole entry, looked up): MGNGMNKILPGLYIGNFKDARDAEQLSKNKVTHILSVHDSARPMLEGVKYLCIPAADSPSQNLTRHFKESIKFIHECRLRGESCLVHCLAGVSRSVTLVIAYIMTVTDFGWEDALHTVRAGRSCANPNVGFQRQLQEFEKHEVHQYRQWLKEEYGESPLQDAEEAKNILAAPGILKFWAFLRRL
# UniProt O43427, sequence (O43427 whole entry, looked up): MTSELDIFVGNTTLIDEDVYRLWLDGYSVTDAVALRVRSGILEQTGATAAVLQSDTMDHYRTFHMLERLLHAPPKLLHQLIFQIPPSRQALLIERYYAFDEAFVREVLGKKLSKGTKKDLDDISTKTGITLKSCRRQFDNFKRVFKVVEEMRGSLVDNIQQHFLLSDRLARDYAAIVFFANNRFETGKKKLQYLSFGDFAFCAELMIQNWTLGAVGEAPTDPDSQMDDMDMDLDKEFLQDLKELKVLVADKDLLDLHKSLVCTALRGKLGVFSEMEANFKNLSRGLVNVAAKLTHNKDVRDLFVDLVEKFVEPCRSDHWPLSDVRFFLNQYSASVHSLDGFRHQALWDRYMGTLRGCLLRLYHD
# UniProt Q9UJY4, sequence (Q9UJY4 whole entry, looked up): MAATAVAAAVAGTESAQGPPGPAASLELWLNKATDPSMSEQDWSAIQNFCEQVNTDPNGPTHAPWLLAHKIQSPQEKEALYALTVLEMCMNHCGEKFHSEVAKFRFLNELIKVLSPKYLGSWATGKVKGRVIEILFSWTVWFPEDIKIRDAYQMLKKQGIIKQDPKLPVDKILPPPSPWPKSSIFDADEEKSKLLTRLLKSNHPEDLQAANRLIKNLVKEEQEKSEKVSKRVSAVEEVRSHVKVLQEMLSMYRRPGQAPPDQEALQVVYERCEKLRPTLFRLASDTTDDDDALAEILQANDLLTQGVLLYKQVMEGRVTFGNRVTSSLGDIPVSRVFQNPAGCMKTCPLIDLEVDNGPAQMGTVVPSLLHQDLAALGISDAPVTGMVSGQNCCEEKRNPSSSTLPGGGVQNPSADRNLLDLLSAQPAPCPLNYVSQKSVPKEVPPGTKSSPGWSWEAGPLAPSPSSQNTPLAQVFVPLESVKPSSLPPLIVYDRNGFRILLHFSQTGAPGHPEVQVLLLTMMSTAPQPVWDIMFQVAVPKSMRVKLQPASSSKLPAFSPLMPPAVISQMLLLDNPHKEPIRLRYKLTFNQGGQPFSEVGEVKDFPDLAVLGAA
# UniProt Q9BPY3, sequence (Q9BPY3 whole entry, looked up): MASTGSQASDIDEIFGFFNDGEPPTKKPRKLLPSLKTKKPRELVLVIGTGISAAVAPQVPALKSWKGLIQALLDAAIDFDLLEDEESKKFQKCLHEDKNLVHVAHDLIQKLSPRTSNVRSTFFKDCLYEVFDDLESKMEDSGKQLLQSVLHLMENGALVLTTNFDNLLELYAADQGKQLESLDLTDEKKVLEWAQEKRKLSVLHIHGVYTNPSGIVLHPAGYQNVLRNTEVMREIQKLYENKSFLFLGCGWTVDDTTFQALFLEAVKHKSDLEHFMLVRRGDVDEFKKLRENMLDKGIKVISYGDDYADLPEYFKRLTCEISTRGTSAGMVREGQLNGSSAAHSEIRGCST
# UniProt Q9NV70, sequence (Q9NV70 whole entry, looked up): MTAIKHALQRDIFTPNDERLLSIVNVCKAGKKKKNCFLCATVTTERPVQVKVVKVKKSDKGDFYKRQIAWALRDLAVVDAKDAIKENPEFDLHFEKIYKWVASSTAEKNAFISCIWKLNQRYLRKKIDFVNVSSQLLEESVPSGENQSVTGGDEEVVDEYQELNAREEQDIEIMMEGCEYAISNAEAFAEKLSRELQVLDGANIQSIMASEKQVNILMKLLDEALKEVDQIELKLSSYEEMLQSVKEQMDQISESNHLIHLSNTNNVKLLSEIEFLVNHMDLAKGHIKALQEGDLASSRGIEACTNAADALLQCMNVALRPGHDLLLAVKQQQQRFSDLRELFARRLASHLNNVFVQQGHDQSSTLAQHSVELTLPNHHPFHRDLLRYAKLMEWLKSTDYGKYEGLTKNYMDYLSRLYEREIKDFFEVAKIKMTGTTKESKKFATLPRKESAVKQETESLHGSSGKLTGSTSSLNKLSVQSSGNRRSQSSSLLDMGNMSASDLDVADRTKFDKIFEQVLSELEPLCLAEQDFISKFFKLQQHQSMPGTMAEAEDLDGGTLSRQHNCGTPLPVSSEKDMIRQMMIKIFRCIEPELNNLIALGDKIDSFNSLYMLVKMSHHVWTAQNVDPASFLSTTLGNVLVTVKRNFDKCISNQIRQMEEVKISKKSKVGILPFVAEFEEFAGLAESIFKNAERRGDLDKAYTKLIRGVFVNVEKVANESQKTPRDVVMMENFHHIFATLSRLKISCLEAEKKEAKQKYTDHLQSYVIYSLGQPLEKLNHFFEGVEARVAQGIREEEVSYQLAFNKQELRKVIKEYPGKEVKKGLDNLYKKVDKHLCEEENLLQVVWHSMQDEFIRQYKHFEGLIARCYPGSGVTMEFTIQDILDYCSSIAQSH
# UniProt P23919, sequence (P23919 whole entry, looked up): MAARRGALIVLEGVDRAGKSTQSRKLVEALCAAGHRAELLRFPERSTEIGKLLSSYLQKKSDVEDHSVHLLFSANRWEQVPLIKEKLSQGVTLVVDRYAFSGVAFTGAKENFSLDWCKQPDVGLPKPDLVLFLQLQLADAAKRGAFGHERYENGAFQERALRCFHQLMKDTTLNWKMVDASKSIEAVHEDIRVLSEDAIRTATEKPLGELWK
# UniProt Q92562, sequence (Q92562 whole entry, looked up): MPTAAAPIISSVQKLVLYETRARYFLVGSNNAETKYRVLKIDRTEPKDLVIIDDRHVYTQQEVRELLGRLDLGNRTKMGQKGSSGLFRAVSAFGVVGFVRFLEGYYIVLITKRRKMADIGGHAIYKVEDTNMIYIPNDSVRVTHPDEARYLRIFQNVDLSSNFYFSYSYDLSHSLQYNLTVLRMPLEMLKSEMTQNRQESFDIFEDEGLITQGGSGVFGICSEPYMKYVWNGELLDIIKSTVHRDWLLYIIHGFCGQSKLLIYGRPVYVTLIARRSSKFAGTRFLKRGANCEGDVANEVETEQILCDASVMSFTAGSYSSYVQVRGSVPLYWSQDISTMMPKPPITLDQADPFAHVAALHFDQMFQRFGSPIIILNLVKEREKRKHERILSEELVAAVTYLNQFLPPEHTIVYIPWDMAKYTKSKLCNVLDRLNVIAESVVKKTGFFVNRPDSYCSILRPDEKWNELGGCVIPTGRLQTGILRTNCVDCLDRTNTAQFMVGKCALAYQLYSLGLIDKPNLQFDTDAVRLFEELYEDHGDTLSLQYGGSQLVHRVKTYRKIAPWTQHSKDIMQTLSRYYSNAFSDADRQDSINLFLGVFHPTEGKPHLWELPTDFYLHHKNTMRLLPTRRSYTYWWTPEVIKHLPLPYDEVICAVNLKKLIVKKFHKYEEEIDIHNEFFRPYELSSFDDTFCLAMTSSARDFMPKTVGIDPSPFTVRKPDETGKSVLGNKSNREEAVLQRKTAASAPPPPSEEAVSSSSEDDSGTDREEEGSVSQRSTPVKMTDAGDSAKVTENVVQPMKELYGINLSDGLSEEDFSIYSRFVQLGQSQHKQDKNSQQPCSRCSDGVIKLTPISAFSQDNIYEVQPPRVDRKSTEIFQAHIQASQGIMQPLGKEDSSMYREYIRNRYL
# UniProt P41567, sequence (P41567 whole entry, looked up): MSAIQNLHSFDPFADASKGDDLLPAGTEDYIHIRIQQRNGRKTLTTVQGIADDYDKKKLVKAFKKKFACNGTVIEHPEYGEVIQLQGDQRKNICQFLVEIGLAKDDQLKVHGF
Target,log2 fold change (vemurafenib),log2 fold change [1],log2 fold change (barasertib),log2 fold change [2],log2 fold change (volasertib),log2 fold change [3],log2 fold change [4],log2 fold change [5],log2 fold change (saracatinib),log2 fold change (sotrastaurin)
FARSA (UniProt Q9Y285),-0.002,-0.01,-0.012,0.091,-0.035,-0.068,-0.018,0.054,0.03,0.583 (active)
GEMIN5 (UniProt Q8TEQ6),0.006,0.008,0.004,-0.085,-0.069,0.066,-0.052,-0.061,0.018,0.015
FYB1 isoform 3 (UniProt O15117),-0.056,-0.011,-0.003,0.043,-0.026,-0.018,0.072,-0.101,0.007,0.008
DYNC1I2 isoform 5 (UniProt Q13409),-0.015,0.013,-0.03,-0.012,-0.013,-0.016,-0.017,0.017,0.003,-0.034
DTYMK (UniProt P23919),-0.008,0.042,0.022,-0.062,0.006,0.059,0.011,-0.032,0.011,-0.033
"EPB41, A0A2R8Y783",0.129,0.063,0.112,-0.141,0.057,,-0.136,-0.048,0.075,
GGA2 (UniProt Q9UJY4),-0.003,0.011,0.073,-0.005,-0.048,0.032,-0.02,-0.088,0.025,0.041
ENO2 (UniProt P09104),0.05,0.008,-0.132,0.044,0.046,-0.069,-0.231,0.319 (active),0.06,0.034
FAM118B (UniProt Q9BPY3),-0.06,0.03,0.004,-0.014,0.001,0.022,-0.03,-0.027,0.004,0.048
GCN1 (UniProt Q92616),0.025,0.004,0.061,-0.107,-0.084,0.082,-0.05,-0.07,0.015,-0.006
FHOD1 (UniProt Q9Y613),-0.018,0.018,0.042,-0.05,-0.034,0.048,0.013,-0.017,0.015,0.036
FAM114A2 (UniProt Q9NRY5),0.054,0.049,0.086,0.131,-0.013,0.014,0.049,-0.039,0.03,0.033
EIF2D (UniProt P41214),0.041,0.024,0.017,-0.074,-0.052,0.001,-0.02,-0.071,-0.002,0.026
FADS3 (UniProt Q9Y5Q0),0.066,0.149,0,0.119,-0.103,0.023,-0.957 (active),0.343,0.152,-0.057
FIBP (UniProt O43427),-0.011,0.041,0.105,-0.236 (active),-0.013,-0.001,-0.028,-0.021,0.039,0.008
EXOC1 (UniProt Q9NV70),0,0.027,0.051,-0.106,-0.03,0.082,0.053,-0.119,0,0.02
GAA (UniProt P10253),0.068,-0.101,-0.063,-0.006,0.015,-0.021,0.122,0.027,,-0.039
GABPB1 (UniProt Q06547),-0.05,0.01,0.014,-0.024,0.025,0.006,0.193,-0.199,0.057,0.023
DVL2 (UniProt O14641),0.067,-0.172,0.119,-0.033,0,0.007,0.011,-0.003,0.018,-0.055
FAT2 (UniProt Q9NYQ8),0.213,0.19,-0.001,0.016,-0.097,0.089,-0.487,0.248,,0.125
EIF1 (UniProt P41567),0.013,-0.014,-0.053,0.053,0.023,-0.05,0.009,0.084,-0.02,-0.042
FIG4 (UniProt Q92562),0.107,0.071,-0.085,-0.201,-0.012,-0.045,0.104,-0.012,0.032,0.092
FBXO45 (UniProt P0C2W1),-0.064,0.088,0.031,-0.077,-0.04,0.062,-0.002,0.037,,0.028
EP400 isoform 5 (UniProt Q96L91),-0.021,-0.007,-0.015,0.044,-0.042,-0.023,-0.007,0.011,0.01,-0.012
FARSB (UniProt Q9NSD9),-0.009,0.006,0.018,0.003,-0.024,0.016,0,-0.018,0.022,0.095
FYN (UniProt P06241),-0.036,-0.01,0.065,-0.351,0.046,0.033,0.048,0.22,,0.023
EPB41 isoform 4 (UniProt P11171),,0.014,,,0.134,-0.079,-0.073,-0.065,,-0.02
DUSP22 isoform 2 (UniProt Q9NRW4),0.134,-0.109,-0.016,,0.006,-0.033,-0.125,0.052,0.009,
